# Laboratory results from PubChem BioAssay (NCI).
# The panel holds about 79,000 compounds, 15% with a hit somewhere; the sample as a whole holds those more often. A number with no mark means an inactive call. Activity calls are given as the source filed them. Cut-off read from the data, not from the text of the source: active = growth inhibition above about 70%; inactive = the rest.
# Assays:
# [1] = NCI Yeast Anticancer Drug Screen. Data for the rad50 strain (AID 155);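 note: 0% = growth of vehicle-only cultures of the same strain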; conditions: S. cerevisiae rad50 strain growth inhibition; at 50.0 µM; active compounds read high
# Summary of the method: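 Growth of the mutant yeast was measured after compound exposure and referenced to vehicle-treated cultures.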
# [2] = NCI Yeast Anticancer Drug Screen. Data for the mec2-1 strain (AID 157); conditions: S. cerevisiae mec2-1 strain, at 50.0 µM, active compounds read high
# Summary of the method: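 Strain: mec2-1 (DNA repair/cell cycle alteration). Compound exposure, then growth measured; inhibition expressed relative to vehicle.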
# [3] = NCI Yeast Anticancer Drug Screen. Data for the sgs1 mgt1 strain (AID 161);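 note: 0% = growth of cultures given vehicle only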; conditions: S. cerevisiae sgs1 mgt1 strain, at 50.0 µM, active compounds read high
# Summary of the method: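 Inhibition of yeast growth, normalised to vehicle-treated controls, is reported for a strain bearing genetic alterations in DNA damage repair.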
# [4] = NCI Yeast Anticancer Drug Screen. Data for the cln2 rad14 strain (AID 165);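 note: 0% = growth equal to vehicle treated cultures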; conditions: S. cerevisiae cln2 rad14 strain, at 50.0 µM, active compounds read high
# Summary of the method: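 Compounds are applied to the cln2 rad14 yeast strain, and growth is then compared with that of vehicle-treated cultures to give inhibition.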
# [5] = NCI Yeast Anticancer Drug Screen. Data for the bub3 strain (AID 167); conditions: S. cerevisiae bub3 mutant strain, at 50.0 µM, active compounds read high
# Summary of the method: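 Whole-cell yeast assay. The mutant strain was incubated with compounds, and growth inhibition was determined by comparison with vehicle-treated cells.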
# [6] = NCI Yeast Anticancer Drug Screen. Data for the mlh1 rad18 strain (AID 175); conditions: S. cerevisiae mlh1 rad18 strain growth inhibition; at 50.0 µM; active compounds read high
# Summary of the method: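 Read-out is yeast growth inhibition, calculated against vehicle-only controls. The compound was applied to a strain engineered with DNA damage repair alterations.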
SMILES,growth inhibition [1],growth inhibition [2],growth inhibition [3],growth inhibition [4],growth inhibition [5],growth inhibition [6]
Cc1ccc(S(=O)(=O)N2CCCC(O)c3ccccc32)cc1 (configuration not stated),-18.2%,-15.8%,-29.4%,11.7%,6.65%,3.85%
O=C1CC[C@@H](C(=O)Nc2cccc3ccccc23)N1,-7.15%,8.45%,8.5%,-24.4%,10.6%,21.2%
CC(=O)c1cccc(NC(=O)C(=O)C(C2OC(=O)c3ccccc32)[N+](=O)[O-])c1 (configuration not stated),5.45%,11.6%,17.6%,11.4%,3.2%,8.5%
N#[N+]c1ccc2c(c1)C(=O)c1ccccc1-2,3.2%,0.05%,-0.6%,-46.2%,8.6%,-6.65%
CCOC(=O)C1=CNC(C(=O)OCC)C1c1cccn1-c1ccc(Cl)cc1[N+](=O)[O-] (configuration not stated),8.6%,16.8%,10.8%,29%,3.8%,40.8%
COc1cccc(/S(C)=N/S(=O)(=O)c2ccc(C)cc2)c1 (configuration not stated),-11.2%,-7.15%,2.8%,-6.65%,-8.65%,8.5%
O=C(/C=C/C=C/c1ccccc1)CCc1ccccc1,6.75%,17.2%,24.2%,30.6%,16.2%,-29.4%
C=C(C)C#CC1(O)C=C(OC)C(OC)=CC1=O (configuration not stated),-36.4%,-12.7%,-10.1%,-61.9%,-13.1%,7.35%
CCOC(=O)C(C(=O)OCC)C(C)(C)C,-96.7%,-18.3%,-28.2%,-36.4%,-3.85%,-9.2%
CC(=O)Oc1cc(OC(C)=O)c(OC(C)=O)c2c1CCCC2,6.45%,14.8%,6.65%,-91.1%,16.4%,56.7%
N#C/C(=C(/N)N1CCOCC1)N1CCOCC1,-18.4%,-8.95%,-9.15%,-13.6%,16.1%,-4.2%
Cc1ccc(S(=O)(=O)N/N=C2\CCC3(C)C(CCC4C3CCC3(C)C(C(C)CCCC(C)C)CCC43)C2)cc1 (configuration not stated),42.3%,17.8%,35.3%,27.6%,-4%,33.9%
CCOC(=O)CNC(=O)C(CC(C)C)NC(=O)OCc1ccccc1 (configuration not stated),6.7%,7.9%,28.8%,5.25%,2.8%,-11%
O=c1oc2c(c(N(c3ccccc3)c3ccccc3)c1Cl)CCc1nc(-c3ccccc3)sc1-2,3%,-1.25%,-7.6%,10.8%,-1.55%,-14.9%
Cn1c(=O)c2[nH]c(N/N=N/c3nncs3)nc2n(C)c1=O,-67.5%,-117%,-51.9%,-19.8%,-19.4%,-117%
COc1nc(OC)c2[nH]cnc2n1,17.6%,15.3%,13.1%,-38.7%,-1.35%,14.7%
COC(=O)Nc1nc2ccc(C3c4c(n[nH]c4C)CC(C)(O)C3C(C)=O)cc2[nH]1 (configuration not stated),20.4%,3.85%,-7.3%,-6.5%,0.45%,10.6%
CCOCC(C)(CO)CC(C)CO (configuration not stated),-10.2%,1.35%,-5.6%,-6.6%,-4.55%,4%
N#CC1=C(O)/C(=C\C=C\c2ccccc2)N(C(=O)c2ccccc2)C1=N,12.2%,-7.6%,-6.2%,10.2%,-6.85%,19.1%

SMILES,growth inhibition [1],growth inhibition [2],growth inhibition [3],growth inhibition [4],growth inhibition [5],growth inhibition [6]
O=S(=O)(Nc1ccccc1C(O)c1ccccc1)c1ccccc1 (configuration not stated),35.5%,0.8%,12.3%,-27%,13.5%,34.4%
O=C(NN1C(=O)C(Cl)C1c1ccc([N+](=O)[O-])cc1)c1ccccc1O (configuration not stated),-16.2%,-19.2%,-35.7%,-6.45%,-26%,-20.1%
CC1Cc2ccccc2C2=C3CC=CCC3C3C(=O)OC(=O)C3C21 (configuration not stated),11.4%,8.05%,0.5%,2.3%,6.05%,7.65%
Cc1cc(OCC(=O)O)c(Cl)cc1Cl,-13.4%,-9.7%,-50.5%,-22.9%,-17.9%,-11.7%
CC(=O)CC(=O)Nc1cccc(C)c1C,-8.1%,-15.2%,15.3%,-1.7%,9.3%,-5.6%
CCC(C)OC(=S)S.[Cu+2] (configuration not stated),-23.6%,19.4%,-0.85%,-4.8%,-76.5%,-44.9%
CCC(C)(C)c1ccc(OCCO)cc1,-29.2%,-29.4%,-20.8%,-12.9%,-19.2%,-23.4%
Cc1ccc(S(=O)(=O)CC(=O)NC(N)=O)cc1,-5%,-1.1%,-5.2%,-2.1%,-1.15%,-7.3%
NC(=S)c1cccc(C(N)=S)n1,18.7%,19.9%,23.9%,-27.9%,22.6%,26.6%
CCn1c(=O)c2c3ccc(OC(C)=O)cc3[nH]c2c2ccc(OC(C)=O)cc21,-17.9%,-30.5%,-10.9%,9.35%,4%,-21.6%
CCOC(=O)NC(Nc1ccc(C(=O)O)cc1)(C(F)(F)F)C(F)(F)F,-5.75%,-10.8%,-38.5%,18.6%,4.65%,11.4%
Nc1ccc(C(=O)Nc2ccc(C(=O)Nc3ccc4c(O)cc(S(=O)(=O)O)cc4c3)cc2)cc1,-6.3%,-6.65%,-4.6%,-34.3%,-4.7%,12.8%
Cn1c(=O)c2c(ncn2CCCCn2ccnc2[N+](=O)[O-])n(C)c1=O,-30.1%,-3.95%,-14.9%,7.3%,-1.25%,-5.35%
O=C(Nc1ccc(Cl)cc1)Nc1nnc2nc(CC(=O)c3cccc([N+](=O)[O-])c3Cl)c(=O)[nH]n12,-9.45%,11.4%,2.95%,-0.4%,5.6%,9.55%
CCC(C)NC(=O)Nc1ccccc1 (configuration not stated),13.3%,8.95%,-0.65%,3.9%,-2.45%,6.35%
O=[N+]([O-])c1ccn(O)c(=Nc2ccccc2)c1,1.7%,11.2%,5.45%,-32.5%,-14.9%,20.4%
Nc1nnc2cc(Br)ccc2n1,-6%,-2.55%,17.7%,14.2%,19.5%,4.45%
[Cl][Pd][Cl].[NH-]c1ccc(/C=C2\C=Cc3ccccc32)cc1.[NH-]c1ccc(/C=C2\C=Cc3ccccc32)cc1,89.5% (active),32.8%,83.7% (active),47.4%,75.5% (active),79.3% (active)
